# What was measured:
# Assay in all cases: DAPPL (digital affinity profiling via proximity ligation, sequencing); 10 mM Tris-HCl pH 7.5, 50 mM NaCl, 1 mM DTT, 4% glycerol, room temperature, 30 min; GST-TFs on glutathione beads, 16-mer random dsDNA library, 0.1% formaldehyde crosslink after washing; high values mean tight binding
# FEV = target: T1, FEV (Homo sapiens, UniProt Q99581 1-238); details: protein: recombinant; tags: N-terminal GST; dsDNA, one strand shown
# T1 sequence: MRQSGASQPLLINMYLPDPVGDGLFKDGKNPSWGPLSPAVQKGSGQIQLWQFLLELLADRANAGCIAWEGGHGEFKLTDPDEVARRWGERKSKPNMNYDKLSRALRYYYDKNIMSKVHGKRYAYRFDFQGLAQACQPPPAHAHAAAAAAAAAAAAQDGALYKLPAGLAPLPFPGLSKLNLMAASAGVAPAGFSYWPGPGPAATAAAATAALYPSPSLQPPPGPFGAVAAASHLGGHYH
# Outline: (§1)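 Human transcription factors were made in yeast as GST fusions, captured on glutathione beads and barcoded with DNA. With a tag-only sample included, the pool was incubated with 200 nmole of a random double-stranded 16-mer DNA library in Tris/NaCl/DTT/glycerol buffer at room temperature for 30 min, then crosslinked with 0.1% formaldehyde after washing, ligated by proximity, amplified and sequenced. For binding signal, each hexamer's read frequency for a factor is divided by its frequency for the tag-only sample.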
# ETV5 = ETV5 (Homo sapiens, UniProt P41161 1-510); details: protein: recombinant; tags: N-terminal GST; dsDNA, one strand shown
# ETV5, sequence (P41161 whole entry): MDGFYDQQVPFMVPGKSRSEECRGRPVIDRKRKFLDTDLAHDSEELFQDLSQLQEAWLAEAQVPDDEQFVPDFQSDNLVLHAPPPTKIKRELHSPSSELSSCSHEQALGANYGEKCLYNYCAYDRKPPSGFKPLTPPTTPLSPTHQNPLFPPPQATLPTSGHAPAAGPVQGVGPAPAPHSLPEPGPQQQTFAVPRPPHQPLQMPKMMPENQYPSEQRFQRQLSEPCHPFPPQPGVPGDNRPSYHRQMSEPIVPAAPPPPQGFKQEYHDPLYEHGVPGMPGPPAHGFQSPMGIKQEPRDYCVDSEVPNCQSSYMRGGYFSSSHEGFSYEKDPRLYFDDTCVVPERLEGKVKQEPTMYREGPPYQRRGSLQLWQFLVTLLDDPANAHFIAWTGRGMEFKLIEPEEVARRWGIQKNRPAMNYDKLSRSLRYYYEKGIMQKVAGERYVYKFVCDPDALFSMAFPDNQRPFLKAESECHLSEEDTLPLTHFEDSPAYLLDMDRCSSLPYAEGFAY
# Outline: as §1
# HSF1 = HSF1 (Homo sapiens, UniProt Q00613 1-529); details: protein: recombinant; tags: N-terminal GST; chain copies: 3; dsDNA, one strand shown
# HSF1, sequence (Q00613 whole entry): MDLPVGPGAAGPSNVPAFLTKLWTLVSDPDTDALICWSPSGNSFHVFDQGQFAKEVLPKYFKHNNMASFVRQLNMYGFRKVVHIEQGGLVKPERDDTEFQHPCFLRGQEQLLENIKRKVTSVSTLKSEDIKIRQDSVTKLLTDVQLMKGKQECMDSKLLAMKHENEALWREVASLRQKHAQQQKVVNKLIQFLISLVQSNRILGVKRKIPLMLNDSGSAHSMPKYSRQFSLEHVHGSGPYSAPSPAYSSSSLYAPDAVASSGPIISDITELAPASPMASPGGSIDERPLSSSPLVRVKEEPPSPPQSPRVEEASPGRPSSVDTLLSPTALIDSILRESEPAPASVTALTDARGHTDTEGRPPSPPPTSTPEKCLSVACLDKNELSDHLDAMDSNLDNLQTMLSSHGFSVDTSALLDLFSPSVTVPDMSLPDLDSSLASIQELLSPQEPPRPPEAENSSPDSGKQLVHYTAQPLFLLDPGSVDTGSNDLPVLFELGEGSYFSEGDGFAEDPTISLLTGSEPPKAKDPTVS
# Outline: as §1
# SPIC = target: T2, SPIC (Homo sapiens, UniProt Q8N5J4 1-248); details: protein: recombinant; tags: N-terminal GST; dsDNA, one strand shown
# T2 sequence: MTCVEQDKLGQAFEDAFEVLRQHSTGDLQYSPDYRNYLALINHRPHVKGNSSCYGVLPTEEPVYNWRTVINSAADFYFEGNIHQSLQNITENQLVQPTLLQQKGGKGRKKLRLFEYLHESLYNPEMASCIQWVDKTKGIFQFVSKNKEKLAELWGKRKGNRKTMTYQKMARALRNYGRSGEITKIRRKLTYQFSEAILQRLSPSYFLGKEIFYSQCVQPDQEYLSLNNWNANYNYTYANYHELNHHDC
# Outline: as §1
# ELF4 = ELF4 (Homo sapiens, UniProt Q99607 1-663); details: protein: recombinant; tags: N-terminal GST; dsDNA, one strand shown
# ELF4, sequence (Q99607 whole entry): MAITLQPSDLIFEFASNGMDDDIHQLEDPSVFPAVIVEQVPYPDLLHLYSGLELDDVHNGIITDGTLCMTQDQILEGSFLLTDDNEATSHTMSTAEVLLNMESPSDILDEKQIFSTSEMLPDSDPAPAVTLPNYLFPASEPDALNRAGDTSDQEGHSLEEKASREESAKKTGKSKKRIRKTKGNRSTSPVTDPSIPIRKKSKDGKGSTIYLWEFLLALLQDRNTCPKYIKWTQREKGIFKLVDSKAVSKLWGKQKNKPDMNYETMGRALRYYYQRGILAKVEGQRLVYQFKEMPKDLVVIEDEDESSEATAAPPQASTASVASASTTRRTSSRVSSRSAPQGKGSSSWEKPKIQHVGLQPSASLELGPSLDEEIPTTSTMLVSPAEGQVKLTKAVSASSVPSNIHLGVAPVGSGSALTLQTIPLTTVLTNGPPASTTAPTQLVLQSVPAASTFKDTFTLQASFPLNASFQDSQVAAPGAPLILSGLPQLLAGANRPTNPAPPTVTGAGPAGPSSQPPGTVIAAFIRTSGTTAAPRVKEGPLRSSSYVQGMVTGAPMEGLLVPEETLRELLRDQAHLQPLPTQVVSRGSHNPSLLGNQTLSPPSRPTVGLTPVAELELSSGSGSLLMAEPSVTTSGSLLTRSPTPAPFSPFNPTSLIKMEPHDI
# Outline: as §1
# ELK4 = target: T3, ELK4 (Homo sapiens, UniProt P28324-2 1-405); details: protein: recombinant; tags: N-terminal GST; dsDNA, one strand shown
# T3 sequence: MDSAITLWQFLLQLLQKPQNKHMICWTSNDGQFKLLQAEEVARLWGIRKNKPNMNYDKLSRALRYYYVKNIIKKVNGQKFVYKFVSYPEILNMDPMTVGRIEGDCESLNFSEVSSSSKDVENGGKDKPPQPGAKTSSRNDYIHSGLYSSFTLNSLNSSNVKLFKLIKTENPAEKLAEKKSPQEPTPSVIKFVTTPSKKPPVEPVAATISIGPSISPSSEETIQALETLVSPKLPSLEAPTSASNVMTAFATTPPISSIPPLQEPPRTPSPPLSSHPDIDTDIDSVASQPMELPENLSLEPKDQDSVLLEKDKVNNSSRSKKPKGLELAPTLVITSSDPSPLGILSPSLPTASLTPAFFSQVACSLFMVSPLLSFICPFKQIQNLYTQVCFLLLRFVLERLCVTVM
# Outline: as §1
# ETV2 = target: T4, ETV2 (Homo sapiens, UniProt O00321 1-342); details: protein: recombinant; tags: N-terminal GST; dsDNA, one strand shown
# T4 sequence: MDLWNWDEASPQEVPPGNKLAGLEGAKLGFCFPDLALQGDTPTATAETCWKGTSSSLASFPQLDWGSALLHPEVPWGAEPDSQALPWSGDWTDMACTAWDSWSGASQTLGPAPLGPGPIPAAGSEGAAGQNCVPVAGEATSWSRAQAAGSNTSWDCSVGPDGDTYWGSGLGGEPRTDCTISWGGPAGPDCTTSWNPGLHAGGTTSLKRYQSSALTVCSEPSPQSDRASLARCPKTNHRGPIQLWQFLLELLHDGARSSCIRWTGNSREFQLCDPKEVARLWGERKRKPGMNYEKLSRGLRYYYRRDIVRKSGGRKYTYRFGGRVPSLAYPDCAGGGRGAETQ
# Outline: as §1
# ELF3 = target: T5, ELF3 (Homo sapiens, UniProt P78545 1-371); details: protein: recombinant; tags: N-terminal GST; dsDNA, one strand shown
# T5 sequence: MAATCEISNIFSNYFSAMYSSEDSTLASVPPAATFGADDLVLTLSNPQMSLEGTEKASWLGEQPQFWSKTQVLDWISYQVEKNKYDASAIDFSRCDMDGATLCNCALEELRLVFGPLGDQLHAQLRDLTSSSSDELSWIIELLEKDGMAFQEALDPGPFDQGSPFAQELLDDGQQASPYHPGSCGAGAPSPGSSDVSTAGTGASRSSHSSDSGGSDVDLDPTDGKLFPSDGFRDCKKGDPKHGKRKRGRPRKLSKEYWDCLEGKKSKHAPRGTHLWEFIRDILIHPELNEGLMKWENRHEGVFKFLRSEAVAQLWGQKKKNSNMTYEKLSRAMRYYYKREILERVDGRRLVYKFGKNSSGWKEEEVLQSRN
# Outline: as §1
# CRX = CRX (Homo sapiens, UniProt O43186 1-299); details: protein: recombinant; tags: N-terminal GST; dsDNA, one strand shown
# CRX, sequence (O43186 whole entry): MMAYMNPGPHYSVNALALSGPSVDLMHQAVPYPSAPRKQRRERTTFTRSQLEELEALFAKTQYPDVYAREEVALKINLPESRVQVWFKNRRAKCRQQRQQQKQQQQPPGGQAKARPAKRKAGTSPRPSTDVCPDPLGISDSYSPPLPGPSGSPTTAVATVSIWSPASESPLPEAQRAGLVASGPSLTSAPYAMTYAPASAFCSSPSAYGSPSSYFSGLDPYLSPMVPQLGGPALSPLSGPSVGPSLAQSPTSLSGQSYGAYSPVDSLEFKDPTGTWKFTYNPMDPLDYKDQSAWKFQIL
# Outline: as §1
# ETV1 = ETV1 (Homo sapiens, UniProt P50549 1-477); details: protein: recombinant; tags: N-terminal GST; dsDNA, one strand shown
# ETV1, sequence (P50549 whole entry): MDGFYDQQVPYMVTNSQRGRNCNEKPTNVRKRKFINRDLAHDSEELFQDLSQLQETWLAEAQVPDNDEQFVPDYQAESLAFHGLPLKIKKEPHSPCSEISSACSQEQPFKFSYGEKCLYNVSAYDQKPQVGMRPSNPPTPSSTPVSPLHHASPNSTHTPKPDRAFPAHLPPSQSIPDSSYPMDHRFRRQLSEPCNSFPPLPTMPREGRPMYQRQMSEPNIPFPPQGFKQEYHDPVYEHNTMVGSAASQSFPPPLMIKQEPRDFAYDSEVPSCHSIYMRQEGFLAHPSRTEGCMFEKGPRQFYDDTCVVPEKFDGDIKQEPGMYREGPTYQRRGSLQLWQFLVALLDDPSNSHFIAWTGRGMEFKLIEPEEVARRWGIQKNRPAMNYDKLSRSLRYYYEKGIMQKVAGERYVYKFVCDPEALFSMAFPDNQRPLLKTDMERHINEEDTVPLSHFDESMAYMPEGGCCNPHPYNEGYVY
# Outline: as §1
# ERF = target: T6, ERF (Homo sapiens, UniProt P50548 1-548); details: protein: recombinant; tags: N-terminal GST; dsDNA, one strand shown
# T6 sequence: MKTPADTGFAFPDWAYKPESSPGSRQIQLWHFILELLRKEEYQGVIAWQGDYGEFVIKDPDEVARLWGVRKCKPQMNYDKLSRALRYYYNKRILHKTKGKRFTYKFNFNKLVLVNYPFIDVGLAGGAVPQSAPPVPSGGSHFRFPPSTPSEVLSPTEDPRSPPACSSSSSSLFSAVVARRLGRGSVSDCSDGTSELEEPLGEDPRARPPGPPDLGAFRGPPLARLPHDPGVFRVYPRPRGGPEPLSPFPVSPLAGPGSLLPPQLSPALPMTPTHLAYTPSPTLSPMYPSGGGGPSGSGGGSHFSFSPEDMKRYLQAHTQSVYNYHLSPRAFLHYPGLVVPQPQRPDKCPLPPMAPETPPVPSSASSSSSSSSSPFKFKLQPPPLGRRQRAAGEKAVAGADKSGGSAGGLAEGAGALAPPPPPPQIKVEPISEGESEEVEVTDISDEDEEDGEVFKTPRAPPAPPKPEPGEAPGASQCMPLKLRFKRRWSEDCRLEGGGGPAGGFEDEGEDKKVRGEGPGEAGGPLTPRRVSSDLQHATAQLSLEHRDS
# Outline: as §1
# ETV3L = target: T7, ETV3L (Homo sapiens, UniProt Q6ZN32 1-361); details: protein: recombinant; tags: N-terminal GST; dsDNA, one strand shown
# T7 sequence: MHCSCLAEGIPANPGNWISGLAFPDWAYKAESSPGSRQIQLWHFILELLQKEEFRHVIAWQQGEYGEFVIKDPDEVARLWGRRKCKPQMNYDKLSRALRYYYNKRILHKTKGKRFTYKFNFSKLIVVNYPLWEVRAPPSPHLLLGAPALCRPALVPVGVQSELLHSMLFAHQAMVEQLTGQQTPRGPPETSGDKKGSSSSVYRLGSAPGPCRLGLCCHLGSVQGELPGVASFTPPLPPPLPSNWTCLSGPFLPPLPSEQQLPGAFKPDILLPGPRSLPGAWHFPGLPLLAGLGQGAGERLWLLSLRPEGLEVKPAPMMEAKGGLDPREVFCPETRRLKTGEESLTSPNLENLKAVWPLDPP
# Outline: as §1
# ETS2 = target: T8, ETS2 (Homo sapiens, UniProt P15036 1-469); details: protein: recombinant; tags: N-terminal GST; dsDNA, one strand shown
# T8 sequence: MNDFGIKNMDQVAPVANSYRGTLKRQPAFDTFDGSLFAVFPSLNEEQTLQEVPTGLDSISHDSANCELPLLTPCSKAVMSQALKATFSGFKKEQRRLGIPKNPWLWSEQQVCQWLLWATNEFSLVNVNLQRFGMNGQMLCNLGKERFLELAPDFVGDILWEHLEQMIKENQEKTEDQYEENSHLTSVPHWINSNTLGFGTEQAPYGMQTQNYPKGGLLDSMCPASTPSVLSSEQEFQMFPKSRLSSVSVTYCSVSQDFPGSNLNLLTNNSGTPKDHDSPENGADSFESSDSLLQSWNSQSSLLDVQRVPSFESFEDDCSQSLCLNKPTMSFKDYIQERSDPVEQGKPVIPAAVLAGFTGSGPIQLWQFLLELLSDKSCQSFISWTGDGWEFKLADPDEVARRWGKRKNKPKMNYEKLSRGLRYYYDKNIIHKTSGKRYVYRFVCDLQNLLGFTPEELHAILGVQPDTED
# Outline: as §1
# SPDEF = target: T9, SPDEF (Homo sapiens, UniProt O95238 1-335); details: protein: recombinant; tags: N-terminal GST; dsDNA, one strand shown
# T9 sequence: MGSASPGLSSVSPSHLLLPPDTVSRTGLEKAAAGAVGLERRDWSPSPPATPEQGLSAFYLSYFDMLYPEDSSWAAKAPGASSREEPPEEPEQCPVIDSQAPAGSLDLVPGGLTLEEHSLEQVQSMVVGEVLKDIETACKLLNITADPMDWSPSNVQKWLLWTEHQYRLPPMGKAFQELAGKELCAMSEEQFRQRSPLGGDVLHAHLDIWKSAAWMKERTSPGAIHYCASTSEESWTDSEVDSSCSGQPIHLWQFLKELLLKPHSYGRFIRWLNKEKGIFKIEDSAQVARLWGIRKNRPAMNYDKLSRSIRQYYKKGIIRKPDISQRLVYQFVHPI
# Outline: as §1
# ETV7 = target: T10, ETV7 (Homo sapiens, UniProt Q9Y603 1-341); details: protein: recombinant; tags: N-terminal GST; dsDNA, one strand shown
# T10 sequence: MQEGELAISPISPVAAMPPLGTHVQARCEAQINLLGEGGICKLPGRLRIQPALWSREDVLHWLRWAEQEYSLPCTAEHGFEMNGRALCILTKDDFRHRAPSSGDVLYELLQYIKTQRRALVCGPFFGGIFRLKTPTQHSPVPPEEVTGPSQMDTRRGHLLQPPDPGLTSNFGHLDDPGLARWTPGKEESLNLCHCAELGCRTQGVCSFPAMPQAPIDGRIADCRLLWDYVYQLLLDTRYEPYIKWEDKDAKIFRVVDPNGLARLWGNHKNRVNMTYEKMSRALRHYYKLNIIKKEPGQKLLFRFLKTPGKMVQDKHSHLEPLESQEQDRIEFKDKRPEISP
# Outline: as §1
# ELF5 = target: T11, ELF5 (Homo sapiens, UniProt Q9UKW6-2 1-255); details: protein: recombinant; tags: N-terminal GST; dsDNA, one strand shown
# T11 sequence: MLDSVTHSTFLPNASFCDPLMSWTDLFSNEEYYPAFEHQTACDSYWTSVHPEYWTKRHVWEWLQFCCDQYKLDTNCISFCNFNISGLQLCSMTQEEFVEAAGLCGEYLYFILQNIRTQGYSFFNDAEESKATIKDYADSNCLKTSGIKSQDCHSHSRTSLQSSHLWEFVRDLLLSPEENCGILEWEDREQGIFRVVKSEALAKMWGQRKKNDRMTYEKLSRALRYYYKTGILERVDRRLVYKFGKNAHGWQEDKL
# Outline: as §1
# ETV3 = target: T12, ETV3 (Homo sapiens, UniProt P41162-2 1-143); details: protein: recombinant; tags: N-terminal GST; dsDNA, one strand shown
# T12 sequence: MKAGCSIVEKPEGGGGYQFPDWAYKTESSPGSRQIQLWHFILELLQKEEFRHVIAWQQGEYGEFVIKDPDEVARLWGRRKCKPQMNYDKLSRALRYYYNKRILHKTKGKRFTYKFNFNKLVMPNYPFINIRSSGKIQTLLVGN
# Outline: as §1
# ETV6 = ETV6 (Homo sapiens, UniProt P41212 1-452); details: protein: recombinant; tags: N-terminal GST; dsDNA, one strand shown
# ETV6, sequence (P41212 whole entry): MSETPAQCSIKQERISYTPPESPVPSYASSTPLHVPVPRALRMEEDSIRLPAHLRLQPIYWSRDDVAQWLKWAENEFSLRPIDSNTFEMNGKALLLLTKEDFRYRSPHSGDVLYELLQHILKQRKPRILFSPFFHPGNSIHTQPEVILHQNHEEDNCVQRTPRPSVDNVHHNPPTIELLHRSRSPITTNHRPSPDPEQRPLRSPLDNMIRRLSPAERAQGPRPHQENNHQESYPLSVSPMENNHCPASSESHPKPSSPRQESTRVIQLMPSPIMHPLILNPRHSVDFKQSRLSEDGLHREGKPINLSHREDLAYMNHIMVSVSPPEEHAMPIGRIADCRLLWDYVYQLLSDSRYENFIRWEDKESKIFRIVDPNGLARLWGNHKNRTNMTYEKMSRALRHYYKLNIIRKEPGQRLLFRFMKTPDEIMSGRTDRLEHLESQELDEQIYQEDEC
# Outline: as §1
Sequence,binding signal (FEV),binding signal (ETV5),binding signal (HSF1),binding signal (SPIC),binding signal (ELF4),binding signal (ELK4),binding signal (ETV2),binding signal (ELF3),binding signal (CRX),binding signal (ETV1),binding signal (ERF),binding signal (ETV3L),binding signal (ETS2),binding signal (SPDEF),binding signal (ETV7),binding signal (ELF5),binding signal (ETV3),binding signal (ETV6)
CATCCC,"1.18 fold enrichment (6-mer frequency, TF over GST control)","1.31 fold enrichment (6-mer frequency, TF over GST control)","1.05 fold enrichment (6-mer frequency, TF over GST control)","1.3 fold enrichment (6-mer frequency, TF over GST control)","1.22 fold enrichment (6-mer frequency, TF over GST control)","1.22 fold enrichment (6-mer frequency, TF over GST control)","1.15 fold enrichment (6-mer frequency, TF over GST control)","1.27 fold enrichment (6-mer frequency, TF over GST control)","1.05 fold enrichment (6-mer frequency, TF over GST control)","1.16 fold enrichment (6-mer frequency, TF over GST control)","1.2 fold enrichment (6-mer frequency, TF over GST control)","1.26 fold enrichment (6-mer frequency, TF over GST control)","1.33 fold enrichment (6-mer frequency, TF over GST control)","1.47 fold enrichment (6-mer frequency, TF over GST control)","1.2 fold enrichment (6-mer frequency, TF over GST control)","1.44 fold enrichment (6-mer frequency, TF over GST control)","1.16 fold enrichment (6-mer frequency, TF over GST control)","1.24 fold enrichment (6-mer frequency, TF over GST control)"
CGATTT,"1.22 fold enrichment (6-mer frequency, TF over GST control)","1.23 fold enrichment (6-mer frequency, TF over GST control)","1.38 fold enrichment (6-mer frequency, TF over GST control)","1.22 fold enrichment (6-mer frequency, TF over GST control)","1.19 fold enrichment (6-mer frequency, TF over GST control)","1.14 fold enrichment (6-mer frequency, TF over GST control)","1.13 fold enrichment (6-mer frequency, TF over GST control)","1.23 fold enrichment (6-mer frequency, TF over GST control)","1.58 fold enrichment (6-mer frequency, TF over GST control)","1.17 fold enrichment (6-mer frequency, TF over GST control)","1.09 fold enrichment (6-mer frequency, TF over GST control)","1.17 fold enrichment (6-mer frequency, TF over GST control)","1.26 fold enrichment (6-mer frequency, TF over GST control)","1.07 fold enrichment (6-mer frequency, TF over GST control)","1.13 fold enrichment (6-mer frequency, TF over GST control)","1.13 fold enrichment (6-mer frequency, TF over GST control)","1.18 fold enrichment (6-mer frequency, TF over GST control)","1.22 fold enrichment (6-mer frequency, TF over GST control)"
